A647 autofl: compound autofluorescence in A647 spectral region | Compound fluorescence, A647 channel (570/671 nm), Tris buffer | 59,000 tested, under 10 active | max dye-equivalent concentration, M | AID 592;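 further: values scaled relative to a standard on each plate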
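Buffer was dispensed, compounds and Alexa 647 standards were pin-transferred, and plates sat 15 min at room temperature. Intensity at 570/671 nm was then converted to dye-equivalent concentration using the plate's A647 standard curve.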
TexasRed autofl: Texas Red region autofluorescence; Compound fluorescence, Texas Red channel, 547/618 nm; active compounds read high; max dye-equivalent concentration, M; 59,000 tested, 0.06% active; in the data active means max dye-equivalent concentration above about 10 nM; inconclusive means between about 1.1 nM and that limit
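Dye-equivalent concentrations come from scaling compound signal (ex 547, em 618 nm) to six Texas Red standard concentrations run on every plate, after 15 min room-temperature incubation in pH 8.0 Tris (100 mM).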
Resorufin autofl: compound fluoresces in the resorufin spectral region; Compound fluorescence, resorufin region 547/598 nm, buffer; active compounds read high; max dye-equivalent concentration, M; 59,000 tested, 0.04% active
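Dye-equivalent concentration values derive from comparing each well's 547/598 nm fluorescence against resorufin standards included on every plate. Incubation was 15 min at room temperature in 100 mM Tris, pH 8.0.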
A488 autofl: A488 region autofluorescence. compound autofluorescence, A488 spectral region, dye equivalency; Compound Type: qHTS ECL - MLSMR. 59,000 tested, 0.1% active. max dye equivalency, M
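Autofluorescence read at ex 480/em 540 nm after 15 min RT in 100 mM Tris pH 8.0; compound signal normalized to A488 standard series on each plate, reported as dye-equivalent concentration at each test concentration.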
Fluorescein autfl: compound fluoresces in the fluorescein spectral region | Compound autofluorescence, 480/540 nm, fluorescein-equivalent; active compounds read high | max fluorescein-equivalent concentration, M | 59,000 tested, 0.91% active; in the data active means max fluorescein-equivalent concentration above about 10 nM; inconclusive means between about 1.1 nM and that limit
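Each compound is tested across a concentration series in 100 mM Tris buffer at pH 8.0. After 15 min at room temperature, plates are imaged with 480 nm excitation and 540 nm emission filters, and intensities are converted to fluorescein-equivalent values.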
Rhodamine fluor: compound autofluorescence in rhodamine spectral region; max dye-equivalent concentration, M; Rhodamine-region fluorescence, 547/598 nm, Tris buffer; active compounds read high; AID 594; 59,000 tested, 0.05% active; in the data active means max dye-equivalent concentration above about 11 nM; inconclusive means between about 1.1 nM and that limit
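Intrinsic compound fluorescence, ex 547 / em 598 nm, CCD imager. Tris 100 mM pH 8.0; 15 min RT. Output = rhodamine dye-equivalent concentration at each compound concentration.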
* = called active by the depositor; i = inactive; ? = inconclusive; ! = not confirmed by another sample. Only some compounds are listed: those with a hit (about 0.96% of all), similar ones and a draw of the others. Unless noted, how the calls were made is not given here.

SMILES | A647 autofl | TexasRed autofl | Resorufin autofl | A488 autofl | Fluorescein autfl | Rhodamine fluor
CC1=C2[C@@H]3OC(=O)[C@H](C)[C@H]3CC[C@@]2(C)C=CC1=O | 5.6e-09 | ? | i | i | i | i
CC1=C[C@@H]2c3cccc4[nH]cc(c34)C[C@H]2N(C)C1 | 3.5e-08 | i | i | ? | 5.9e-08M* | i
CN1C[C@@H](CS(=O)(=O)N(C)C)C[C@H]2c3cccc4c3c(cn4C)C[C@@H]21 | 1e-09 | ? | i | i | 1.9e-08M* | i
CCN1C[C@@]2(C)CC[C@H](O)[C@@]34[C@@H]5C[C@H]6[C@H](O)[C@@H]5[C@](O)(C[C@@H]6OC)[C@H](C[C@@H]23)[C@H]14 | 1.3e-09 | i | i | i | i | i
CCN(CC)C(=O)N[C@@H]1C[C@H]2c3cccc4[nH]cc(c34)C[C@@H]2N(C)C1 | 1.1e-08 | i | i | i | ? | i
CC1=NCCc2c1[nH]c1cc(O)ccc21 | 1.3e-08 | i | i | 4.5e-07M*! | 2.1e-07M* | ?
C[C@]1(C(=O)O)[C@@H]2CC[C@@H](O2)[C@@]1(C)C(=O)O | 4e-08 | i | i | i | ? | i
COCCOC(=O)c1c(N)n(Cc2ccc(OC)cc2)c2nc3ccccc3nc12 | 4.9e-09 | ? | i | i | i | i
CCC(=NC1CCN(Cc2ccccc2)CC1)c1c(O)[nH]c(=O)[nH]c1=O | 1e-09 | i | i | i | i | i
C[C@@H]1O[C@H]1P(=O)(O)O | 5.1e-08 | i | i | i | ? | i
CN1C[C@H](CNC(=O)OCc2ccccc2)C[C@@H]2c3cccc4c3c(cn4C)C[C@H]21 | 3.3e-08 | i | i | ? | 4.7e-08M* | i
CCN(CC)C(=O)N[C@@H]1C=C2c3cccc4[nH]cc(c34)C[C@@H]2N(C)C1 | 1e-09 | ? | i | i | 1.3e-08M*! | i
COc1ccc2c3c([nH]c2c1)C(C)=NCC3 | 1e-09 | i | i | i | ? | i
CN1C[C@H](CO)C=C2c3cccc4[nH]cc(c34)C[C@H]21 | 6.5e-09 | i | i | i | 1.5e-08M* | i
CC(C)[C@]1(NC(=O)[C@H]2C=C3c4cccc5[nH]cc(c45)C[C@H]3N(C)C2)O[C@@]2(O)[C@H]3CCCN3C(=O)[C@H](Cc3ccccc3)N2C1=O | 1e-09 | i | i | i | ? | i
O=C(Cn1ncc2c3ccccc3n(Cc3cccc(Cl)c3)c2c1=O)N1CCC2(CC1)OCCO2 | 1e-09 | ? | i | ? | 2.5e-08M* | i
CN1C[C@H](CO)C=C2c3cccc4[nH]cc(c34)C[C@@H]21 | 2.9e-09 | i | i | i | 2.7e-08M* | i
C[C@@H](CO)NC(=O)[C@H]1C=C2c3cccc4[nH]cc(c34)C[C@H]2N(C)C1 | 1e-09 | i | i | i | ? | i
CCCN1CCc2cccc3c2[C@@H]1Cc1ccc(O)c(O)c1-3 | 1e-09 | i | i | i | ? | i
COCCOC(=O)c1c(N)n(Cc2ccco2)c2nc3ccccc3nc12 | 1e-09 | i | i | ? | 4.3e-08M* | i
CN1CC=C2C(C#N)=C(N)C(C#N)(C#N)C(c3ccncc3)C2C1 (stereo unspecified) | 1e-09 | ? | i | ? | 4.2e-08M* | i
CC[C@H](CO)NC(=O)[C@@H]1C=C2c3cccc4[nH]cc(c34)C[C@@H]2N(C)C1 | 1.8e-08 | i | i | i | 2.7e-08M* | i
COc1ccc2c(c1O)-c1cccc3c1[C@H](C2)N(C)CC3 | 1e-09 | ? | i | i | ? | i
N#CC(C#N)=Cc1cc(O)c(O)c(O)c1 | 5.8e-08 | i | i | ? | 4.4e-08M* | i
CC[C@H](CO)NC(=O)[C@H]1C=C2c3cccc4[nH]cc(c34)C[C@@H]2N(C)C1 | 1.8e-09 | i | i | i | 2.1e-08M* | i
SMILES | A647 autofl | TexasRed autofl | Resorufin autofl | A488 autofl | Fluorescein autfl | Rhodamine fluor
CC(C)[C@@]1(NC(=O)[C@@H]2C[C@@H]3c4cccc5[nH]cc(c45)C[C@H]3N(C)C2)O[C@@]2(O)[C@@H]3CCCN3C(=O)[C@H](Cc3ccccc3)N2C1=O | 1e-09 | i | i | i | ? | i
CN1C[C@@H](CNC(=O)OCc2ccccc2)C[C@H]2c3cccc4c3c(cn4C)C[C@@H]21 | 1e-09 | i | i | ? | 3.9e-08M* | i
CC(C)[C@H]1C(=O)N2CCC[C@@H]2[C@]2(O)O[C@@](NC(=O)[C@H]3C=C4c5cccc6[nH]cc(c56)C[C@H]4N(C)C3)(C(C)C)C(=O)N12 | 2.9e-09 | i | i | i | 2.7e-08M* | i
CC(=O)[C@@H]1CC[C@@H]2[C@H]3CC[C@H]4C[C@@H](O)CC[C@]4(C)[C@@H]3C(=O)C[C@]21C | 4.8e-08 | i | i | i | ? | i
CCn1nc(-c2ccccc2)nc2c(=O)n(C)c(=O)nc1-2 | 1.9e-08 | i | i | 1.1e-08M* | 1.8e-07M* | i
O=C1C[C@@H]2OCC=C3CN4CC[C@]56c7ccccc7N1[C@H]5[C@@H]2[C@H]3C[C@@H]46 | 2.6e-08 | i | i | i | i | i
COc1cc2c(cc1OC)-c1c(O)c(OC)cc3c1[C@@H](C2)N(C)CC3 | 3.1e-09 | i | i | i | i | i

Source: PubChem
